# From PubChem
# DT40 TDP1 CPT: growth inhibition of DT40 Tdp1-/-;hTDP1 cells with camptothecin (screen for TDP1 inhibitors) | AID 686979 | hit rate 12% among 420,000 | Potency, µM (series often up to 46.2 µM), for the others: top-dose activity change, negative = growth inhibition, usual class: inhibitors | chicken DT40 Tdp1-/-;hTDP1 cells + 20 nM CPT, ATP luminescence, 48 h; note: potency is the fitted concentration of half-maximal effect; nearly all actives have a fitted effect of over 55% in size
#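 Chicken DT40 Tdp1-/- cells stably complemented with human TDP1 were seeded at 400 cells/well in medium containing 20 nM camptothecin, exposed to pin-transferred compounds, and grown at 37 °C for at least 48 hr. Viability was read as ATP luminescence.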
# HT1080 IDH1KD tx: HT-1080 IDH1 knockdown cell toxicity (counter line); Potency, µM (highest dose often 46.1 µM), without a hit: at the highest dose activity, negative = toxicity, actives largely listed as cytotoxic; HT-1080 IDH1 knockdown viability, ATP luminescence, 48 h; hit rate 2% among 360,000; AID 686971;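 note: potency is the fitted concentration of half-maximal effect; 0% = DMSO wells and -100% = cell-free medium wells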
#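 Using the IDH1-knockdown HT-1080 line run in the same batch and compound series as the NT line, viability after 48 h at 37 °C was determined by CellTiter-Glo luminescence and expressed as % activity.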
# HT1080-NT tox: kills 2HG-producing HT-1080-NT fibrosarcoma cells; Potency, µM (doses to about 46.1 µM), for the others: top-dose activity, negative = less viability, actives largely listed as cytotoxic; HT-1080-NT fibrosarcoma viability, CellTiter-Glo ATP luminescence, 48 h; hit rate 1.6% among 360,000; AID 686970;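 note: NT is the 2HG producing partner of a matched IDH1 knockdown line; potency is the fitted concentration of half-maximal effect; 0% = DMSO-treated cells and -100% = media-only wells without cells; nearly all actives have a fitted effect of over 55% in size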
#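 Luminescent CellTiter-Glo readout after 48 hours of compound exposure at 37 degrees C defined viability of HT-1080-NT cells. Activity was normalized to DMSO wells and cell-free media wells; concentration-response curves were fitted and assigned curve classes.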
# IL-1B inflam inh: inflammasome signaling inhibition, IL-1 beta readout; THP-1 LPS/ATP IL-1B secretion, AlphaLISA, 16 h; stronger effect = lower value; activity change, % at 57.5 µM; hit rate 4.7% among 360,000; in the data active = activity change below about -50%; inconclusive = mostly about -30% to -49%
#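 THP-1 cells pretreated 1 hr with compounds (up to 57.5 uM final), then stimulated with LPS (250 ng/mL final) plus ATP (1.25 mM final); secreted IL-1B measured by AlphaLISA after 16 hr, decreased signal indicating inhibition.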
# DT40 TDP1 no CPT: qHTS for Inhibitors of human tyrosyl-DNA phosphodiesterase 1 (TDP1): qHTS in cells in absence of CPT. DT40 Tdp1-/- hTDP1 cells, no CPT, ATP luminescence, 48 h. Potency, µM (top dose mostly 46.2 µM), for inactives: top-dose activity change, negative = growth inhibition, most hits filed as inhibitors. hit rate 15% among 420,000. AID 686978, 2013; note: potency is the fitted concentration of half-maximal effect; nearly all actives have a fitted effect of over 55% in size
#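 Chicken DT40 Tdp1-/- cells complemented with human TDP1, screened without camptothecin (DMSO vehicle only), 400 cells/well. Compounds pin-transferred, cells incubated at 37 °C for at least 48 hr. Growth read as ATP-dependent luminescence (CellTiter-Glo, 30 min at RT).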
# * marks the source's active call; other numbers are inactive results; ? = inconclusive; . = not tested or not shown; ! = repeats disagree; [ ] = another dose, or the depositor's remark. Compounds with a hit are over-represented: about 19% of the library has one in this group of screens. Unless noted, calls come from the whole dose curve; as a rule, active = well fitted curve in the direction sought with a large enough effect; inconclusive = small, poorly fitted or top-dose-only effect, or another doubt; inactive = no such curve, though single readings can be large; an effect the other way counts as inactive or inconclusive. Unless noted, % is set by controls: 0 for no effect and ±100 for the full control effect.
SMILES,DT40 TDP1 CPT,HT1080 IDH1KD tx,HT1080-NT tox,IL-1B inflam inh,DT40 TDP1 no CPT
COc1ccc(NC(=O)c2ccc(C)cc2Cl)c([N+](=O)[O-])c1,-8.9%,3.4%[9.24 µM],?,-29.7,-9.2%
COc1ccc(CN(C)C[C@@H]2OCCCC[C@H](C)Oc3ccc(NC(=O)Nc4ccc(F)cc4)cc3C(=O)N([C@H](C)CO)C[C@H]2C)cc1,?,?,20.6µM*,?,?
COc1ccc(-n2c(N)c(C(=O)Nc3c(C)n(C)n(-c4ccccc4)c3=O)c3nc4ccccc4nc32)cc1,-23.0%,8.6%,-2.3%,-5.8,?
CCc1ccc(NC(=O)Nc2cccc(OC)c2)cc1,-20.1%,-2.0%,-1.6%,?,?
O=C(Nc1nnc2n1CCS2)c1cc(C(F)(F)F)cc(C(F)(F)F)c1,5.8µM*,.,.,.,4.61µM*
Oc1cccc(/C=N/Nc2nn3cnnc3c3ccccc23)c1,-28.6%,-10.9%,-12.3%,7.1,-23.8%
COc1ccc(C(=O)N2CCN(Cc3nc(CC4CC4)no3)CC2)cc1,-14.0%,10.6%,7.1%,16.8,0.3%
Cc1cc2cc(C)c(NCCNC(=O)c3cccs3)nc2cc1C,-19.7%,?,?,0.0,?
C=CCC(NCc1ccccc1)c1ccco1 (stereo unspecified),-4.6%,0.1%,1.0%,2.9,-2.0%
COC(C/C=C/[C@@H](O)COCc1ccccc1)OC,-7.0%,16.4%,18.8%,7.4,2.2%
O/N=C/C1=C(Cl)c2ccccc2CC1,-9.3%,-1.1%,-1.4%,-6.6,-16.4%
CCOc1ccccc1NC(=O)c1ccc2[nH]c(C)c(C)c2c1,?,?,?,33.1,25.9µM*
Cc1ccn2c(CN3CCOCC3)c(-c3ccccc3)nc2c1,-28.7%,3.8%,1.0%,?,?
O=C(c1ccco1)C(O)c1ccco1 (stereo unspecified),-1.5%,4.6%,1.9%,5.8,12.0%
CCC(CC)C(=O)N(C)c1c(C)nc2c(OCc3cccc(OC)c3)cccn12,?,-1.4%,-19.2%,0.3,20.6µM*
C/C(=N\NC(=O)c1ccc(NS(=O)(=O)c2cccs2)cc1)c1ccc(Cl)cc1,?,-0.4%,-0.1%,-5.5,23.1µM*
COc1cc(NC(=O)Cn2c(=O)n(CC(=O)NCCc3ccc(OC)c(OC)c3)c(=O)c3sccc32)cc(OC)c1,-28.8%,.,.,.,-26.3%
COc1cccc(CNC(=O)CN2C(=O)CC(c3ccccc3)=Nc3ccccc32)c1,-26.2%,4.2%,14.9%,-6.6,0.7%
CC(C)Oc1ccc(S(=O)(=O)N2CCOCC2)cc1NC(=O)CC1CC2CCC1C2 (stereo unspecified),-6.6%,0.0%,8.0%,-7.4,?
COc1ccccc1Cn1c(CNS(=O)(=O)c2c(C)cc(C)cc2C)nc2cccnc21,16.4µM*,.,.,.,16.4µM*
CCCNC(=S)N1CCC(C(=O)c2ccc3c(c2)OCCO3)CC1,?,-1.6%,-2.7%,-23.1,?
O=C(c1cccc(Cl)c1)N1CCN(Cc2c[nH]c3ccccc23)CC1,-26.7%,0.9%,2.1%,-4.6,?
CCCCC(NC(C)=O)c1nc2ccccc2n1CCCC (stereo unspecified),4.11µM*,15.4%,15.4%,-17.5,2.06µM*
O=C(Nc1ccc(N2CCCCC2)c(Cl)c1)c1ccc2c(c1)OCCO2,?,?,?,6.2,20.6µM*
CCOc1cc(C(=O)Nc2ccccc2F)cc(Br)c1OCC,20.6µM*,4.1%,7.0%,0.0,?
SMILES,DT40 TDP1 CPT,HT1080 IDH1KD tx,HT1080-NT tox,IL-1B inflam inh,DT40 TDP1 no CPT
CCCSc1nnc(-c2cnn(-c3ccccc3)c2-n2cccc2)n1C,18.4µM*,-0.3%,-3.2%,-8.0,14.6µM*
CCC(C)CCN1C(Nc2ccccc2)=NC[C@@H]1Cc1ccccc1 (stereo partly specified),20.6µM*,-16.8%,?,?,16.4µM*
Cc1ccc(NC(=O)c2oc3ccccc3c2NC(=O)C2CCCO2)cc1C (stereo unspecified),10.3µM*,-21.8%,-30.0%,-5.5,8.2µM*
O=C(C[n+]1cc(-c2ccc(Cl)cc2)n2c1CCC2)Nc1nc(-c2ccc(F)cc2)cs1,?,-3.0%,-4.2%,-23.3,18.4µM*
NC(=O)c1ccccc1NC(=O)C1CCCN(c2ncnc3onc(-c4ccc(F)cc4)c23)C1 (stereo unspecified),13µM*,.,.,.,14.6µM*
CCc1nnc(NC(=O)CSc2nnc(-c3ccccc3O)n2-c2ccc(C)cc2C)s1,?,?,4.61µM*,51.3,23.1µM*
CCc1ccc(NC(=O)C2CCN(S(=O)(=O)c3cccs3)CC2)cc1,?,-29.0%,?,-80.4*,?
CCOc1ccc(Cl)cc1-c1cc(C(=O)NC2CCCCC2)[nH]n1,18.4µM*,0.1%,?,-9.6,16.4µM*
CCN(C[C@H]1N[C@@](C)(C(=O)OC)[C@H]2C(=O)N(C)C(=O)[C@@H]12)S(=O)(=O)c1ccc(C(F)(F)F)cc1,?,-0.1%,11.0%,6.0,-12.7%
COc1ccccc1CN(C)C(=O)c1cccc(S(=O)(=O)N2CCN(Cc3ccccc3)CC2)c1,?,8.6%,5.4%,-53.9*,?
Cn1c(N)c(C(=O)CSc2n[nH]c(-c3ccccc3)n2)c(=O)n(C)c1=O,-27.3%,7.9%,14.2%,5.6,-19.8%
CC(=O)Nc1ccc(NC(=O)C(C)OC(=O)C2CCN(S(=O)(=O)c3ccc4c(c3)OCCO4)CC2)cc1 (stereo unspecified),-24.7%,4.4%,-1.1%,11.6,-24.5%
O=c1cc[nH]c2cccc(Cc3ccccc3)c12,?,-14.4%,-10.1%,-8.7,13µM*
COc1cccc(/C=N/NC(=O)N/N=C/c2cccc(OC)c2O)c1O,?,-18.5%,-21.3%,-96.8*,3.66µM*
CC(=O)c1ccc(NC(=O)Cn2c(-n3nc(C)cc3C)nc(C)cc2=O)cc1,?,.,.,.,18.4µM*
Cc1ccc(-n2cc(-c3ccc([N+](=O)[O-])cc3)[nH]c2=S)c(C)c1,16.4µM*,-2.3%,-1.9%,-1.6,16.4µM*
COC(=O)c1ccc(C(=O)NCC2Cc3cccc(-c4ccc(C(=O)OC)cn4)c3O2)cc1 (stereo unspecified),?,.,.,.,-26.3%
CSc1ccc(CN(C)CC(=O)NCc2ccccc2)cc1,-25.9%,-0.2%,-0.1%,?,-25.9%
Cc1cccc(OCCC(=O)Nc2ccc(F)c(Cl)c2)c1,-0.3%,-0.3%,-3.1%,-84.1*,-7.2%
CCOC(=O)C1CCCN(S(=O)(=O)c2ccc(S(=O)(=O)N(CC)CC)cc2)C1 (stereo unspecified),2.91µM*,-14.6%,-6.7%,24.0,1.46µM*
CCOC(=O)[C@]12CCCC=C1N(Cc1ccc(Cl)cc1Cl)C(=O)[C@H](CC(=O)NCC13CC4CC(CC(C4)C1)C3)C2,?,?,-16.1%,-6.0,18.4µM*
